{
  "source": "PubChem BioAssay AID463173",
  "about": "(ICCB-Longwood Screening Facility, Harvard Medical School, 2010)",
  "note": "In all, about 52,000 compounds went through this assay and about 4,300 (8.3%) were called active. The entries come from a sample that favours actives as a whole. A number with no mark means an inactive call. Cut-off read from the data, not from the text of the source: active = survival mostly below about 52% (no sharp cut-off); inactive = mostly above about 56%.",
  "data": [
    {"system": "DeltatarO mutant", "assay": "S. aureus survival, RN4220 and DeltatarO strains – OD600, teichoic acid synthesis inhibitors, primary screen (AID 463173)", "settings": "S. aureus RN4220 wild type/DeltatarO growth, OD600, 18 h, stronger effect = lower value, screened at 18.75 µg/mL (by protocol)", "values": [
      {"smiles": "CCOC(=O)c1cnc2ccccc2c1NCCc1ccc(OC)c(OC)c1", "survival": "33% (active)"},
      {"smiles": "CCc1ccc(NC(=O)c2cc(=O)c3ccc(C)c(C)c3o2)cc1", "survival": "91%"},
      {"smiles": "CCOc1ccc2nc(N3CCCC(C(=O)Nc4ccc(OC)cc4)C3)sc2c1", "note": "(stereo unspecified)", "survival": "60%"},
      {"smiles": "CCc1nnc(SCc2nc(-c3ccc(OC)c(OC)c3)oc2C)c2cc3sc(C)cc3n12", "survival": "69%"},
      {"smiles": "Cc1ccc(Nc2c3c(nc4ccccc24)CCC3)cc1F", "survival": "2% (active)"},
      {"smiles": "Cc1ccc(C(C)C)c(OCC(=O)Nc2cccc(-c3nc4ncccc4o3)c2)c1", "survival": "2% (active)"},
      {"smiles": "CCOCCCNC(=O)c1ccc(NC(=O)N2CCCCc3ccccc32)cc1", "survival": "89%"},
      {"smiles": "Cc1cccc(-c2nc3scc(CCNS(=O)(=O)c4ccc5c(c4)OCCO5)n3n2)c1", "survival": "85%"},
      {"smiles": "CC(=O)Nc1ccc(NC(=O)c2cc(=O)c3ccccc3o2)cc1", "survival": "59%"},
      {"smiles": "COc1ccc(NC(=O)N(Cc2ccco2)C2CCN(C(C)=O)CC2)c(OC)c1", "survival": "88%"},
      {"smiles": "CCn1c(SCC(=O)OC)nnc1-c1ccc(O)cc1", "survival": "99%"},
      {"smiles": "CC(C)NC(=O)c1ccc2c(c1)nc1n2CCCCC1", "survival": "91%"},
      {"smiles": "Cc1onc(-c2ccccc2Cl)c1C(=O)NC(C(=O)O)C(C)C", "note": "(stereo unspecified)", "survival": "86%"},
      {"smiles": "CCOC(=O)COc1cc(C)c(Cl)cc1C(=O)c1ccn2nc(-c3ccc(OC)cc3)cc2n1", "survival": "92%"},
      {"smiles": "CCOC(=O)c1cc(-c2ccccc2)n(-c2cccc(C(=O)Nc3ccc(OCC)cc3)c2)c1C", "survival": "37% (active)"},
      {"smiles": "COc1ccc(NC(=O)c2sc3nc[nH]c(=O)c3c2C)cc1Cl", "survival": "99%"},
      {"smiles": "CCc1cccc(NC(=O)Cn2c(=O)n(CC(=O)NCCc3ccccc3)c(=O)c3ccccc32)c1", "survival": "102%"},
      {"smiles": "COc1ccccc1Oc1nc2c(c(=O)n(C)c(=O)n2C)n1Cc1cccc(Br)c1", "survival": "40% (active)"},
      {"smiles": "CCN(CC)C(=O)COc1ccc2ccc(=O)oc2c1", "survival": "84%"},
      {"smiles": "COCCCNS(=O)(=O)c1cc(-c2onc(C)c2C)ccc1OC", "survival": "115%"},
      {"smiles": "Cc1ccc(CN2CCSc3ccc(C(=O)N4CCN(c5cc(C)ccc5C)CC4)cc32)cc1", "survival": "25% (active)"},
      {"smiles": "COc1ccc(-n2ncc(C(=O)N3CCN(C(=O)c4ccco4)CC3)c2C2CCN(C(=O)OC(C)(C)C)CC2)cc1", "survival": "86%"},
      {"smiles": "Cc1ccc2[nH]cc(C(c3ccccc3)c3cccs3)c2c1", "note": "(stereo unspecified)", "survival": "12% (active)"},
      {"smiles": "Cc1cc(C)n(C(C)CC(=O)Nc2cccc(C#N)c2)n1", "note": "(stereo unspecified)", "survival": "78%"},
      {"smiles": "CCOc1ccc(C2c3c(-c4ccccc4O)n[nH]c3C(=O)N2Cc2ccncc2)cc1", "note": "(stereo unspecified)", "survival": "68%"},
      {"smiles": "O=C(O)c1cc(NC2(c3ccccc3)C(=O)c3ccccc3C2=O)ccc1Cl", "survival": "87%"},
      {"smiles": "CC1CCN(c2cc3c(cc2F)c(=O)c(S(=O)(=O)c2cccc(Cl)c2)cn3Cc2ccccc2)CC1", "survival": "80%"},
      {"smiles": "COc1ccccc1N1CCN(c2cc(C)nc3nc(-c4ccc(C)cc4)nn23)CC1", "survival": "40% (active)"},
      {"smiles": "Cc1ccc(CNC(=O)c2nc(SCc3ccc(C)cc3)ncc2Cl)cc1", "survival": "99%"},
      {"smiles": "Cc1ccc(NC(=O)c2c(NC(=O)c3ccccc3Cl)sc3c2CCC3)cc1", "survival": "160%"},
      {"smiles": "O=C(CSc1nc(-c2ccccc2)nc2c1CCCC2)c1ccc(F)cc1", "survival": "83%"},
      {"smiles": "COc1ccc(OC)c(CNC(=O)CCc2c(C)nc3c(c2C)c(=O)n(C)c(=O)n3C)c1", "survival": "89%"},
      {"smiles": "Cc1cccc(-c2noc(-c3ccccc3OCC(=O)Nc3ccccc3[N+](=O)[O-])n2)c1", "survival": "94%"},
      {"smiles": "COC(=O)c1ccc([C@H]2Nc3ccc(S(=O)(=O)Nc4cccc(C)c4)cc3[C@H]3C=CC[C@H]32)cc1", "survival": "50%"},
      {"smiles": "CCCC(CCC)C(=O)Nc1nnc2n1CCS2", "survival": "82%"},
      {"smiles": "COc1cc(OC)c(N(C)C(=O)c2cc3c(s2)-c2ccccc2OC3)cc1Cl", "survival": "60%"},
      {"smiles": "Cc1cc(C)c(NC(=O)Cn2nnc(C(=O)Nc3ccc(F)cc3F)c2N)c(C)c1", "survival": "81%"},
      {"smiles": "COc1ccc2c(c1)-c1nc(NC(=O)c3ccc(OC)c(Br)c3)sc1CC2", "survival": "59%"},
      {"smiles": "COc1cc(NC(=O)CN2CCCN(S(=O)(=O)c3ccc(F)cc3)CC2)cc(OC)c1", "survival": "74%"},
      {"smiles": "CCOc1ccc(CNC(=O)c2ccc3c(c2)sc2nc(-c4ccc(OC)cc4)cn23)cc1", "survival": "84%"},
      {"smiles": "COc1ccc(N2CCN(C(=O)c3ccc4c(c3)N(Cc3ccc(F)cc3)C(=O)c3ccccc3S4=O)CC2)cc1", "note": "(stereo unspecified)", "survival": "116%"},
      {"smiles": "COC(=O)c1ccc(Cn2c(SCC(=O)N(C)c3ccccc3)nc3ccccc32)cc1", "survival": "60%"},
      {"smiles": "COc1ccc(NC(=O)c2cc(C)nc3c2c(C)nn3-c2ccc(C)cc2)cc1OC", "survival": "94%"},
      {"smiles": "Cc1cccc(N2CCN(Cc3nnc(-c4ccccc4C)o3)CC2C)c1", "note": "(stereo unspecified)", "survival": "33% (active)"},
      {"smiles": "COc1ccc(NC(=O)c2cnc(N3CCCCC3)c3ccccc23)cc1Cl", "survival": "78%"},
      {"smiles": "COc1ccc2oc(-c3ccc(C)c(NC(=O)Cc4ccc(Cl)cc4)c3)nc2c1", "survival": "151%"},
      {"smiles": "CCC(=O)Nc1ccc(C)cc1-c1nc2ccccc2n(CC(=O)c2ccc(C)cc2)c1=O", "survival": "68%"},
      {"smiles": "COc1ccc(-n2nc3cc(C)c(NC(=O)c4ccc(C)cc4C)cc3n2)cc1Cl", "survival": "83%"},
      {"smiles": "Cc1ccc(-c2cc(C(F)(F)F)c(C#N)c(SCC(=O)Nc3ccccc3)n2)cc1", "survival": "53% (active)"},
      {"smiles": "COc1ccc(NC(=O)Cn2cc(C(=O)C3CCCCC3)c3ccccc32)cc1", "survival": "71%"},
      {"smiles": "CCOc1ccc(C(=O)N2CCN(c3ccccc3)CC2)cc1", "survival": "78%"},
      {"smiles": "CC1CCc2nc(NC(=O)COc3ccc(C(C)(C)C)cc3)sc2C1", "note": "(stereo unspecified)", "survival": "80%"},
      {"smiles": "O=C(c1cc2ccccc2oc1=O)N(Cc1ccc2c(c1)OCO2)CC1CCCO1", "note": "(stereo unspecified)", "survival": "42% (active)"},
      {"smiles": "CCc1ccccc1NC(=O)Nc1cc(C(=O)NCc2ccc(C)cc2)ccc1N1CCCC1", "survival": "113%"},
      {"smiles": "CCSc1nnc2c(n1)OC(c1ccc(OC)cc1OC)N(C(C)=O)c1ccccc1-2", "note": "(stereo unspecified)", "survival": "58% (active)"},
      {"smiles": "O=C(Cn1ncc2c3ccccc3n(Cc3ccc(Cl)cc3)c2c1=O)N1CCCCCC1", "survival": "84%"},
      {"smiles": "O=C(Nc1ccccc1C(F)(F)F)N1CCOc2ccc(Cl)cc21", "survival": "46%"},
      {"smiles": "CCN1C(=O)C(Cc2nc3ccccc3c(=O)n2-c2cccc(C)c2)c2ccccc21", "note": "(stereo unspecified)", "survival": "50%"},
      {"smiles": "CCN(CC)C(=O)C1CCN(c2nnc(C)c3c(C)n(-c4ccc(Cl)cc4)nc23)CC1", "survival": "95%"},
      {"smiles": "Cc1ccc(-n2c(=O)c3ccc(C(=O)NCc4ccco4)cc3n(Cc3ccccc3Cl)c2=O)cc1", "survival": "99%"},
      {"smiles": "CSc1nn(Cc2ccc(F)cc2)c(N)c1S(=O)(=O)c1ccc(Cl)cc1", "survival": "101%"},
      {"smiles": "CCN(CCCNC(=O)CN1N=C(c2ccccc2)CCC1=O)c1ccccc1", "survival": "-5% (active)"},
      {"smiles": "COc1ccc(OC)c(NC(=O)C2=C(C)C(=O)OC23CCN(C(C)C)CC3)c1", "survival": "32% (active)"},
      {"smiles": "COc1ccc(-n2c(SCC(=O)NCc3ccc(C)cc3)nc3n[nH]c(C)c3c2=N)cc1", "survival": "87%"},
      {"smiles": "COc1ccccc1-c1ccnc2[nH]n(-c3ccccc3)c(=O)c12", "survival": "64%"},
      {"smiles": "CCSc1nn(CC(=O)Nc2cccc(CC)c2)c(N)c1S(=O)(=O)c1ccccc1", "survival": "101%"},
      {"smiles": "CCN(C(=O)CSc1nc(-c2ccccc2)no1)c1ccccc1", "survival": "79%"},
      {"smiles": "CCOC(=O)c1c(C)oc2nc(C)nc(Nc3cccc(OC)c3)c12", "survival": "78%"},
      {"smiles": "CCc1ccccc1NC(=O)c1ccc2nc(C(C)C)oc2c1", "survival": "73%"},
      {"smiles": "Cc1ccc(N2CC(NC(=O)c3ccccc3C(F)(F)F)CC2=O)cc1C", "note": "(stereo unspecified)", "survival": "55%"},
      {"smiles": "O=C(CCn1c(=O)c2sccc2n(Cc2ccccc2F)c1=O)NCc1ccc2c(c1)OCO2", "survival": "84% (active)"},
      {"smiles": "CCc1ccccc1NC(=O)c1cc(-c2ccc(Cl)s2)nc2ccccc12", "survival": "71%"},
      {"smiles": "CN1CCN(Cn2c(O)c(N=NC(=O)c3ccc(Br)cc3)c3cc(Br)ccc32)CC1", "survival": "87%"},
      {"smiles": "COc1ccc(OC)c(S(=O)(=O)N2CCC(C(=O)NCCC3=CCCCC3)CC2)c1", "survival": "92%"},
      {"smiles": "COc1cccc(NC(=O)Cn2nnc(C(=O)NCCc3ccccc3)c2N)c1", "survival": "144%"},
      {"smiles": "Cc1ccccc1-c1nc(CN2CCCC(C(=O)NCc3ccc(Cl)cc3)C2)c(C)o1", "note": "(stereo unspecified)", "survival": "61%"},
      {"smiles": "CCN(CCCNC(=O)c1cc2cc3cc(OC)ccc3nc2s1)c1ccccc1", "survival": "53% (active)"},
      {"smiles": "O=C(Cn1cnc2c(nc3n2CCCCC3)c1=O)Nc1cccc(C(F)(F)F)c1", "survival": "83%"},
      {"smiles": "COC(=O)C1(CO)NC(c2ccc(Cl)cc2)C2C(=O)N(C)C(=O)C21", "note": "(stereo unspecified)", "survival": "66%"},
      {"smiles": "Cc1ccccc1C(=O)NCc1nc(-c2ccc(Cl)cc2)no1", "survival": "47% (active)"},
      {"smiles": "Cc1ccc(Cn2c(C(=O)O)c(CNCc3cccs3)c3ccc(C)cc32)cc1", "survival": "48% (active)"},
      {"smiles": "Cc1ccc(S(=O)(=O)c2nc(-c3ccco3)oc2SCc2ccccc2Cl)cc1", "survival": "61%"},
      {"smiles": "CCCCOc1ccc(C(=O)Nc2ccc3oc(-c4cccnc4)nc3c2)cc1", "survival": "69%"},
      {"smiles": "CC1CCN(S(=O)(=O)c2cc(C(=O)N3CCN(c4ccccc4F)CC3)n(C)c2)CC1", "survival": "70%"},
      {"smiles": "COc1ccccc1NC(=O)CSc1oc(-c2ccc(F)cc2)nc1S(=O)(=O)c1ccc(Br)cc1", "survival": "49% (active)"},
      {"smiles": "COc1ccccc1CCNC(=O)CCn1c(=O)c2cccn2c2ccc(F)cc21", "survival": "44% (active)"}
    ]}
  ]
}
